According to PubChem BioAssay (EPA / NIEHS):
Where “and” joins values, the source holds several entries; their conditions need not be identical. Identical values can stand only once. Inconclusive results are not listed. A structure can be active in one record and inactive in another. Calls of active or inactive are those of the source. How the source made its calls: active means hit-call score of the fitted dose curve at least 0.9, where 1 is the maximum; inconclusive means response in the unintended direction; inactive means score below 0.9.

Each compound was assayed against Cellular tumor antigen p53 (Homo sapiens) (UniProt P04637) (assay: TOX21_p53_BLA_p5_ratio: Tox21 HCT-116 p53 Agonism Beta-lactamase Assay, Ratio, Phase 5 (AID 2283599)).
Cellular tumor antigen p53 (Homo sapiens), sequence (P04637 whole entry, looked up, the tested form may be a part): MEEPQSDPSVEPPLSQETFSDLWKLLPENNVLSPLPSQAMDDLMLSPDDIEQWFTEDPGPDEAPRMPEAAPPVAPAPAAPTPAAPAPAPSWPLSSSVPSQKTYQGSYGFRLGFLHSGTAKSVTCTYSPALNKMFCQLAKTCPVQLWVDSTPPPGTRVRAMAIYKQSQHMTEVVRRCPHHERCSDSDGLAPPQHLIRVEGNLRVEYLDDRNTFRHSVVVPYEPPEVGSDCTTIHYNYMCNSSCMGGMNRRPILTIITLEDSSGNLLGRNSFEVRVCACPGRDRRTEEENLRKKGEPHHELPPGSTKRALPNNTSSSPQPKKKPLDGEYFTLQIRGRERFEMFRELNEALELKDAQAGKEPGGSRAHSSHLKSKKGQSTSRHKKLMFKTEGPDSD
From the text: TOX21_p53_BLA_p5 is a cell-based, single-readout assay that uses HCT116, a human intestinal cell line, […] in a 1536-well plate.TOX21_p53_BLA_p5_ratio is an assay readout measuring reporter gene via receptor activity and designed using inducible reporter (beta lactamase induction) detected with GAL4 b-lactamase reporter gene. The signal is derived from the ratio of cleaved (ch2) to uncleaved (ch1) reporter gene substrate used as the measure of target activity.Data from the assay component TOX21_p53_BLA_p5_ratio was analyzed into 1 assay endpoint. This assay endpoint, TOX21_p53_BLA_p5_ratio, was analyzed in the positive analysis fitting direction relative to DMSO as the negative control and baseline of activity. Using a type of inducible reporter, gain-of-signal activity can be used to understand changes in the reporter gene as they relate to the gene TP53. Furthermore, this assay endpoint can be referred to as a primary readout, because this assay has produced multiple assay endpoints and this ratio serves a reporter gene function to understand target activity. To generalize the intended target to other relatable targets, this assay endpoint is annotated to the DNA binding intended target family, where the subfamily is tumor suppressor.
Thawing Method: Place 14 mL of pre-warmed thaw medium into a 15 mL of conical tub. Remove the vial of cells to be thawed from liquid nitrogen and thaw rapidly by placing at 37C in a water bath with gentle agitation for 1-2 minutes. Decontaminate the vial by wiping with 70% ethanol before opening in a biological safety cabinet. Transfer the vial contents drop-wise into 14 mL of thaw medium in a sterile 15-mL conical tub. Centrifuge cells at 900 rpm for 4 minutes and resuspend in thaw medium. Transfer contents to the T75 tissue culture flask containing Thaw Medium and place flask in a humidified 37C/5% CO2 incubator. Switch to growth medium at first passage.Propagation Method: Aspirate medium, rinse once in DPBS, add 0.25% Trypsin/EDTA and swirl to coat the cell evenly. Add an equal volume of Growth Medium to inactivate Trypsin after 2-3 minutes incubation at 37C. Centrifuge cells at 900 rpm for 4 minutes and resuspend in growth medium. Cell should be passage or fed at least twice a week.Assay Protocol: Harvest cells from culture in growth medium and resuspend in assay medium. 2.2 Dispense 4000 cells/5 uL/well into 1536-well black/clear bottom plates using a Multidrop dispenser. After the cells were incubated at 37C for 5 hours, 23 nL of compounds dissolved in DMSO were transferred to the assay plate by a PinTool resulting in a 217-fold dilution. Incubate the plates for 16 hours at 37C, 5% CO2. Add 1 uL of 6X LiveBLAzer FRET B/G (CCF4-AM) Substrate Mixture to each well using a BioRAPTR dispenser and incubate the plates at room temperature for 2 hours. Measure fluorescence intensity at 460 and 530 nm emission and 405 nm excitation by an Envision detector. Data is expressed as the ratio of 460nm/530nm emissions. Add 4 uL of Cell-titer Glo to each well using BioRAPTR and incubate the plates at room temperature for 2 hours. Measure fluorescence intensity by a VewLux plate reader.

Row | Compound | outcome | AC50
1 | O=C(O)C(=O)O | inactive | –
2 | CCOC(C)=O | inactive | –
3 | CCCC=O | inactive | –
4 | NNc1nc(-c2ccc([N+](=O)[O-])cc2)cs1 | – | 39.6 µM (active)
5 | Nc1ccc(O)c(C(=O)O)c1 | inactive | 71.9 µM (active)
6 | COC(=O)CC(C(C)=O)C(=O)OC (stereo not given) | inactive | –
7 | O=C(c1ccccc1)c1ccccc1 | inactive | –
8 | CCCCCCOC(=O)c1ccc(O)cc1 | – | 70.6 µM (active) and 76.8 µM (active)
9 | CCCCCCCCCCCCOC(=O)c1cc(O)c(O)c(O)c1 | – | 48.3 µM (active) and 77 µM (active)
10 | O=C1OC(=O)c2cc(-c3ccc4c(c3)C(=O)OC4=O)ccc21 | inactive | –
11 | CCCCCCC(C)(C)C(=O)O | inactive | –
12 | CC=O | – | 30.3 µM (active)
13 | CCCCCCCCCCCC[N+](C)(C)CCCCCCCCCCCC | – | 56.6 µM (active)
14 | CN(C)c1ccc(C(=C2C=CC(=[N+](C)C)C=C2)c2ccccc2)cc1 | inactive | 19.2 µM (active)
15 | Oc1ccc(Cc2ccccc2O)cc1 | inactive | –
16 | Nc1cc(Cl)c(-c2cc(Cl)c(N)cc2Cl)cc1Cl | – | 85.2 µM (active) and 85.6 µM (active)
17 | COc1ccccc1NC(=O)c1cc2ccccc2cc1O | inactive | –

Row | Compound | outcome | AC50
18 | CCCCCCCCCCCC(=O)NCCCN(C)C | – | 86 µM (active)
19 | O=C(Nc1ccc(Cl)c(Cl)c1)c1cc(Cl)cc(Cl)c1O | – | 1.45 µM (active)
20 | O=C1OC2(c3ccccc31)c1cc(I)c(O)c(I)c1Oc1c2cc(I)c(O)c1I | inactive | 83 µM (active)
21 | CCC(=O)C=Cc1ccc(OC)cc1 | inactive | –
22 | CCN(CC)CC | inactive | –
23 | NC(=NCCCCCCN=C(N)/N=C(\N)Nc1ccc(Cl)cc1)/N=C(\N)Nc1ccc(Cl)cc1 | inactive | 79.6 µM (active) [middle of 4 runs]
24 | O=C(O)c1cccc(C(=O)O)n1 | inactive | –
25 | Cc1cc(=O)oc2cc(O)ccc12 | inactive | 65 µM (active) and 38.4 µM (active)
26 | Cc1ccc(C(=O)c2ccccc2)cc1 | inactive | –
27 | C[C@]12CC[C@@H]3c4ccc(O)cc4CC[C@H]3[C@@H]1CC[C@@H]2OC(=O)CCC1CCCC1 | inactive | –
28 | CC1=CC(=O)c2ccccc2C1=O | inactive | 40.7 µM (active)
29 | c1cnc2c(c1)ccc1cccnc12 | inactive | –
30 | CCCCCC(C)OC(=O)COc1ccc(Cl)c2cccnc12 (stereo not given) | inactive | –
31 | C[C@]12CC[C@@H]3c4ccc(O)cc4CC[C@H]3[C@@H]1C[C@@H](O)[C@@H]2O | inactive | –
32 | NCCN | inactive | –
33 | CC(O)COc1ccccc1 (stereo not given) | inactive | –
34 | O=C(CCCN1CCC(O)(c2ccc(Cl)cc2)CC1)c1ccc(F)cc1 | inactive | –
